Reference: PubChem BioAssay AID393 (SGCOxCompounds, 2006)
Activity calls are given as the source filed them. No rule for the calls is given here.

The molecules below were run against Serine/threonine-protein kinase pim-1 (Homo sapiens) (UniProt P11309) (assay: PIM1 kinase ligand binding by thermal shift, biophysical, human, melting temperature shift (AID 393)). Conditions: Thermal shift assay, stronger effect = higher value; at 10 µM, protein 2 µM, buffer 10 mM PIPES, pH 6.5, NaCl 150 mM unless noted.
Chain of Serine/threonine-protein kinase pim-1 (Homo sapiens) (P11309 whole entry, looked up): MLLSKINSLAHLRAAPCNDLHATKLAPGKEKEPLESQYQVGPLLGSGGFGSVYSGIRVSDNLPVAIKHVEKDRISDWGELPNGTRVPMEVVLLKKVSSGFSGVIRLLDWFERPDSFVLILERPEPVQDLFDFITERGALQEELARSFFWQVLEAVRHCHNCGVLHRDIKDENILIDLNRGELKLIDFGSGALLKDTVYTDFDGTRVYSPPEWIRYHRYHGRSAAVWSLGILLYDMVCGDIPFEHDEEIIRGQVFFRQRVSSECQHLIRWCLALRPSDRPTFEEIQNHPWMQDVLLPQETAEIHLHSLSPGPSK

Tm shift, active:
COc1ccc2oc3c(=O)[nH]cnc3c2c1 3.45 Celsius, c1ccc(-c2cnc3ccc(NCc4cccs4)nn23)cc1 5.81 Celsius [at 5 µM, protein 1 µM, buffer 10 mM HEPES], N#Cc1ccc(-c2cnc3ccc(NC4CCOCC4)nn23)cc1 5.36 Celsius, OCC1=C(O)C(O)[C@@H](N2CNc3cc(Cl)c(Cl)cc32)O1 (stereo not given in full) 3.7 Celsius [at 10 µM, protein 2 µM, buffer 10 mM Na Citrate, pH 6.5, NaCl 150 mM], Clc1cccc(-c2cnc3ccc(NC4CCOCC4)nn23)c1 7.02 Celsius [at 10 µM, protein 3 µM, buffer 10 mM HEPES]
